Measured values published in PubChem BioAssay AID651640 (Broad Institute, 2012).
In all, about 350,000 compounds went through this assay and about 6,000 (1.7%) were called active. Roughly 5% stayed inconclusive and do not appear here. Cut-off read from the data, not from the text of the source: active = CPE inhibition above about 20% (passing the limit was not always enough); inconclusive = no clear call, values can overlap the other calls; tested in BHK-21 cells. This excerpt belongs to a sample that is enriched for actives.

Assay: inhibitors of DENV2 cytopathic effect, primary screen, cell-based, plate reader, single concentration (AID 651640);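 note: 0% = median of neutral control wells and 100% = median of positive control wells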
Conditions: DENV2-infected cells, cytopathic effect rescue, at 9.99 µM, stronger effect = higher value

Structure (SMILES)	CPE inhibition
CCOC(=O)C(Cc1ccccc1)NC(=O)CCC(=O)c1ccc(OC)cc1 (stereo unspecified)	-0.51% (inactive)
C[C@@H]1CN([C@H](C)CO)C(=O)c2cc(C#Cc3cccnc3)cnc2O[C@@H]1CN(C)Cc1ccc(F)cc1	-0.76% (inactive)
O=C(C[C@@H]1C[C@@H]2c3cc(NC(=O)NC4CCCC4)ccc3O[C@@H]2[C@H](CO)O1)NCC(F)(F)F	7.08% (inactive)
C[C@@H]1CN([C@H](C)CO)C(=O)c2cc(NC(=O)NC3CCCCC3)ccc2O[C@H]1CN(C)C(=O)Nc1ccccc1	1% (inactive)
Cc1c(CCC(=O)O)c(=O)oc2c(C)c(OCc3ccccc3Cl)ccc12	-5.66% (inactive)
COC(=O)C1[C@H]2SC(C)(C)C(C(=O)OC)N2C(=O)N1Cc1nc2ccccc2s1 (stereo partly specified)	38.1% (active)
C/C=C/c1ccc2c(c1)O[C@@H](CN(C)S(=O)(=O)c1ccc(F)cc1)[C@@H](C)CN([C@H](C)CO)S2(=O)=O	1.09% (inactive)
C[C@@H]1CN([C@H](C)CO)C(=O)c2cccc(NS(=O)(=O)c3ccccc3)c2O[C@@H]1CN(C)Cc1ccc(C(=O)O)cc1	-6.23% (inactive)
C[C@@H]1CN([C@H](C)CO)C(=O)c2cccc(NC(=O)C3CC3)c2O[C@@H]1CN(C)C(=O)Nc1ccccc1	8.03% (inactive)
CCN1[C@@H]2Cn3c(ccc(-c4cccc(OC)c4)c3=O)[C@H]1[C@@H](C(=O)N(C)C)[C@@H]2CO	-1.41% (inactive)
N#Cc1cccc(-c2ccc([C@H]3[C@@H](CO)N4CCCCN(C(=O)Nc5ccccc5)C[C@H]34)cc2)c1	-9.56% (inactive)
C[C@@H]1CN([C@H](C)CO)C(=O)c2cc(C#Cc3ccccn3)cnc2O[C@H]1CN(C)CC1CCOCC1	-1.46% (inactive)
C[C@H]1CN([C@@H](C)CO)C(=O)c2cccc(NC(=O)Nc3ccccc3)c2O[C@H]1CN(C)S(=O)(=O)c1ccc(Cl)cc1	29.2% (active)
O=C(Cc1ccncc1)N[C@H]1CC[C@H](CCn2cc(-c3ccccc3F)nn2)O[C@@H]1CO	-5% (inactive)
O=C(N[C@H]1CC[C@@H](CCNS(=O)(=O)c2ccc(Cl)cc2)O[C@H]1CO)c1cccc(F)c1	-5.79% (inactive)
O=C(C[C@@H]1CC[C@H]2[C@@H](COC[C@@H](O)CN2C(=O)c2ccc3c(c2)OCO3)O1)NC1Cc2ccccc2C1	35.1% (active)
C[C@H](CO)N1C[C@H](C)[C@@H](CN(C)C(=O)Nc2cccc3ccccc23)Oc2c(NS(=O)(=O)c3ccccc3)cccc2C1=O	74.2% (active)
O=C(c1ccc(C(F)(F)F)cc1)N1CCC(=O)N([C@H](COCc2ccccc2)Cc2ccccc2)CC1	-2.73% (inactive)
COc1ccc(OC)c(NC(=O)N[C@H](Cc2ccccc2)C(=O)NN)c1	-9.79% (inactive)
Cc1noc(C)c1NC(=O)N(C)C[C@@H]1Oc2c(NC(=O)CCCCCC(=O)Nc3ccccc3N)cccc2C(=O)N([C@H](C)CO)C[C@@H]1C	57.6% (active)
COc1ccc(S(=O)(=O)Nc2ccc3c(c2)C(=O)N([C@@H](C)CO)C[C@H](C)[C@H](CN(C)S(=O)(=O)c2c(C)noc2C)OCCCC[C@@H](C)O3)cc1	36% (active)
O=C(C[C@H]1CC[C@H]2[C@@H](COC[C@@H](O)CN2Cc2ccccc2)O1)N[C@@H]1CCN(Cc2ccccc2)C1	17.9% (inactive)

Structure (SMILES)	CPE inhibition
C/C=C/c1ccccc1[C@H]1[C@@H](C#N)N(c2nc(CC)cs2)[C@@H]1CO	-4.18% (inactive)
COc1ccc(NC(=O)Nc2cccc3c2O[C@H](CN(C)S(=O)(=O)c2ccc(F)cc2)[C@H](C)CN([C@H](C)CO)C3=O)cc1	-3.75% (inactive)
CCCN1C(=O)c2[nH]nc(-c3ccccc3)c2C1c1ccccc1 (stereo unspecified)	1.19% (inactive)
O=C(Cc1ccncc1)N[C@@H]1CC[C@H](CCn2cc(-c3ccccc3F)nn2)O[C@H]1CO	2.31% (inactive)
COc1ccc2c3c(n(C)c2c1)[C@H](CO)N(C(=O)CC1CC1)CC31CCN(Cc2nccs2)CC1	-5.74% (inactive)
O=C(c1ccccc1F)N1CC(=O)N2[C@H](CO)[C@H](c3ccc(-c4cccnc4)cc3)[C@H]2C1	8.17% (inactive)
C[C@H]1CN([C@@H](C)CO)C(=O)Cc2cc(NC(=O)Nc3ccc(C(F)(F)F)cc3)ccc2O[C@H]1CN(C)Cc1ccc(C(=O)O)cc1	16.5% (inactive)
CCC(=O)N(C)C[C@@H]1Oc2ncc(-c3ccccc3OC)cc2C(=O)N([C@@H](C)CO)C[C@@H]1C	-0.292% (inactive)
O=C(C[C@@H]1CC[C@@H]2[C@H](COC[C@H](O)CN2Cc2ccc(F)cc2)O1)NCc1ccncn1	19.2% (inactive)
CO[C@@H](CN(C)C(=O)c1ccc2c(c1)OCO2)[C@@H](C)CN([C@H](C)CO)S(=O)(=O)c1ccccc1	-3.46% (inactive)
CC(=O)N1C[C@@H]2[C@H](c3ccccc31)[C@H](CO)N2C(=O)Nc1ccc(F)cc1	-5.97% (inactive)
CCCC#Cc1ccc([C@H]2[C@H]3CN(Cc4cncnc4)CCCCN3[C@H]2CO)cc1	-10.9% (inactive)
O=C(Cc1ccccc1)N1C[C@H]2[C@@H](c3ccccc31)[C@H](CO)N2C(=O)C1CCOCC1	2% (inactive)
CCOC(=O)C1(Cc2ccccc2C)CCCN(C(=O)CN2C(=O)CSC2=O)C1 (stereo unspecified)	1.33% (inactive)
CCCNC(=O)N1C[C@@H](O)COC[C@@H]2O[C@@H](CC(=O)O)CC[C@H]21	5.1% (inactive)
Clc1cccc2c1C1CC2CCN1Cc1ccccc1 (stereo unspecified)	-7.07% (inactive)
C[C@@H]1CN([C@H](C)CO)S(=O)(=O)c2ccc(-c3ccncc3)cc2O[C@@H]1CN(C)C(=O)CN(C)C	-2.24% (inactive)
COc1ccccc1-c1cnc2c(c1)C(=O)N([C@H](C)CO)C[C@@H](C)[C@@H](CN(C)CC1CCCC1)O2	23.1% (inactive)
Cc1cnc(CN(C)C(=O)CC2C(=O)NCCN2Cc2cccc(F)c2F)[nH]1 (stereo unspecified)	20.8% (active)
CCC(=O)N1C[C@H](C)[C@H](OC)CN(C)C(=O)c2ccc(NC(=O)Nc3ccccc3)cc2OC[C@H]1C	-7.71% (inactive)
C[C@H](CO)N1C[C@H](C)[C@@H](CN(C)C(=O)Nc2ccc3c(c2)OCO3)Oc2ccc(NC(=O)NC3CCCCC3)cc2CC1=O	9.47% (inactive)
CCOC(=O)c1c(NC(=O)CSc2cn(CC)c3ccccc23)sc2c1CCC2	5.51% (inactive)

Structure (SMILES)	CPE inhibition
C[C@@H]1CCCCO[C@@H](CN(C)Cc2ccncc2)[C@H](C)CN([C@@H](C)CO)C(=O)c2cc(NS(=O)(=O)c3ccccc3)ccc2O1	-0.228% (inactive)
O=S(=O)(Nc1ncnc2sccc12)c1cccc(F)c1	-1.13% (inactive)
CC(C)NC(=O)N1[C@@H]2CN(C(=O)Nc3ccc(F)cc3)c3ccccc3[C@@H]2[C@@H]1CO	8.2% (inactive)
O=C(CSc1nc2ccccc2c(=O)n1-c1ccccc1F)N1CCOCC1	3.85% (inactive)
O=C(CN1CCOCC1)N1C[C@@H]2N[C@H](C1)C2c1ccc(-c2ccncc2)cc1 (stereo partly specified)	-7.01% (inactive)
O=C(C[C@H]1CC[C@@H](NC(=O)Nc2ccc(F)cc2)[C@H](CO)O1)NCc1cccc(F)c1	1.45% (inactive)
Cc1ccccc1NC(=O)Cc1nc(COC(=O)CNC(=O)c2ccc(Cl)cc2Cl)cs1	-7.77% (inactive)
C[C@H]1CN([C@@H](C)CO)C(=O)c2cccc(NC(=O)c3ccncc3)c2O[C@@H]1CN(C)C	-3.46% (inactive)
COCC(=O)Nc1ccc2c(c1)OC[C@@H](C)N(C(=O)c1ccncc1)C[C@@H](C)[C@@H](OC)CN(C)C2=O	13.2% (inactive)
CNS(=O)(=O)c1cccc(C(=O)OCC(=O)N2c3ccccc3NC(=O)C2(C)C)c1	28.3% (active)
CCCC#Cc1ccc([C@@H]2[C@@H](C#N)N(C(=O)C3CC3)[C@H]2CO)cc1	-11.5% (inactive)
COc1ccc(-c2cc(NC=O)c3ncc(-c4ccccc4)n3c2)cc1OC	8.91% (inactive)
CO[C@@H]1CN(C)C(=O)c2ccc(NC(=O)NC(C)C)cc2OC[C@@H](C)N(C(=O)NC(C)C)C[C@H]1C	9.11% (inactive)
O=C(NC(=S)Nc1ccc(Cl)cc1Cl)C1CC1	86.2% (active)
CC(=O)N(C)C[C@@H]1Oc2ncc(C#CCc3ccccc3)cc2C(=O)N([C@H](C)CO)C[C@H]1C	13.5% (inactive)
CC(=O)N1[C@H](CO)[C@H](c2ccccc2)C12CN(C(=O)c1ccccn1)C2	3.27% (inactive)
Cc1ccccc1S(=O)(=O)N1[C@@H](c2cccc(Cl)c2)C(C(=O)OC(C)(C)C)=CC[C@H]1c1ccc(Cl)cc1	-8.63% (inactive)
COc1ccc(-c2ccccc2[C@H]2[C@@H](CO)N(C(=O)C3CCC3)[C@H]2C#N)cc1	70.3% (active)
C[C@H]1CN([C@@H](C)CO)C(=O)c2cc(N(C)C)ccc2O[C@@H]1CN(C)Cc1ccccc1	1.9% (inactive)
COC(=O)[C@H]1C[C@H](OC(=O)NCc2ccccc2)[C@@]2(O)CN(S(=O)(=O)c3ccc(C)cc3)CC2[C@H]1C(=O)OC (stereo partly specified)	11.6% (inactive)
CC(C)NC(=O)N1CCCCN2[C@H](CO)[C@@H](c3ccc(Br)cc3)[C@H]2C1	-4.94% (inactive)
C[C@H]1CCCCO[C@H](CN(C)Cc2ccccc2)[C@@H](C)CN([C@@H](C)CO)C(=O)c2cc(NC(=O)c3ccccc3)ccc2O1	48.2% (active)
